This passage reports Potency results from PubChem BioAssay (NCATS).

Results filed as inconclusive are left out. A call without a number means that no potency is given here. Active and inactive are the calls of the source. Calls come from the whole dose curve; as a rule, active = well fitted cell-killing curve with a large enough effect; inconclusive = small, poorly fitted or top-dose-only effect; inactive = flat fitted curve, though single readings scatter.
Potency is the fitted concentration of half-maximal effect.

This assay in a line: UWB1.289 Cancer Cell Toxicity qHTS against the NCATS CANVASS Library (AID 1347347). Note: nearly all actives have a fitted effect of over 60% in size. The following applies: UWB1.289 viability, CellTiter-Glo luminescence, 72 h; series mostly up to 38.3 µM. The text has this: Natural products and their derivatives continue to be wellsprings of nascent therapeutic potential. However, many laboratories have limited resources for biological evaluation, leaving their previously isolated or synthesized compounds largely or completely untested. To address this issue, the Canvass library of natural products was assembled (https://tripod.nih.gov/canvass), in collaboration with academic and industry researchers, for quantitative high-throughput screening (qHTS) across a diverse set of cell-based and biochemical assays. The pure (>85% purity by liquid chromatography/mass spectrometry [LC/MS]) Canvass library of 346 natural products were submitted by 45 academic laboratories and companies around the world. We collected pure natural products to circumvent deconvolution and structure elucidation due to time and resource limitations. The library was formatted into 1536-well plates and evaluated in 50 qHTS (in an 11-pnt concentration series) bioassays with broad scope of disease-relevant mechanisms. The resulting data set from 50 different assays was then systematically analyzed to identify overall trends and specific natural products with interesting biological activities. Reported herein are the results of each individual qHTS and their corresponding assay protocol. National Center for Advancing Translational Sciences (NCATS), Rockville, MD National Institute of Health (NIH), Bethesda, Maryland
Cancer Cell Toxicity protocol for cell lines COV-362, OV-KATE, OV-SAHO, UWB1.289, UWB1.289-WTBRCA1, HEK-293, HPAF-II, Panc-1005, SW1088, or U-118MG. 1. In a 1536 well, white solid bottom tissue culture plates (Corning 7494), corresponding cells (COV-362, OV-KATE, OV-SAHO, UWB1.289, UWB1.289-WTBRCA1, HEK-293, HPAF-II, Panc-1005, SW1088, or U-118MG) were dispensed in each well at a final concentration of 1000 cells / well (6uL volume) using the Multidrop Combi (Thermo Fisher Scientific) dispenser. 2. The plates were incubated for 4 hours at 37 degrees C/5% CO2/95% Rh. 3. Compounds were pin transferred (~23nL volume) via Wako Pin-tool (Wako Automation, Richmond VA) equipped with a 1536 pin head. The assay plates were treated with compounds in an 11-pnt concentration series with a final concentration range of […] to 85uM. 4. Bortezomib was used as a single dose control (0.5mM column 4, rows 1 - 32) at a final concentration of 1.9uM and as a 16pnt titration (1mM; 1:2 dilution; 16-points; n = 2; column 3, rows 1 - 32) with final concentration range of 0.1nM - 3.8uM. 5. The assay plates were incubated for 72 hours at 37 degrees C/5% CO2/95% Rh. 6. 3uL CellTiter-Glo detection reagent was then added to the plates (columns 2 - 48, rows 1 - 32) and incubated at room temperature for additional 15min. 7. Luminescence signal was acquired via the ViewLux plate reader (PerkinElmer) using a clear filter, 2 second exposure and 2x binning settings.
On the technique in general: qHTS replaces the single test concentration by a dilution series.
With `CO[C@@H](/C=C/CC/C=C/C(=O)O)[C@@H](O)[C@H](C)/C=C(\C)[C@@H](O)[C@H](C)C(=O)CCCC1CC(=O)NC(=O)C1`, the Potency result is “inactive”.
The value for `CNCCc1ccc(O)cc1` was “inactive”.
`CNCCc1c[nH]c2ccccc12`: the Potency result is “inactive”.
As for `CC1=CC(=O)C2=C(C)C[C@H](O)[C@@H]3[C@H](OC(=O)[C@@H]3C)[C@@H]12`, the Potency entry was “inactive”.
`CC[N@@+]1([O-])C[C@]2(C)CC[C@@H](O)[C@@]34C5C[C@H]6CC[C@@]5(C(C[C@H]23)C41)[C@H](O)[C@@]6(O)CO` (some centres not stated): the Potency entry was “inactive”.
The value for `c1ccc2c3c([nH]c2c1)CNCC3` was “inactive”.
Turning to `CC[C@@H]1CN2CC[C@@]3(O)C(=Nc4cccc(OC)c43)[C@@H]2C[C@@H]1/C(=C\OC)C(=O)OC`, the Potency entry was “inactive”.
For `CCCCC[C@@H]1OC(=O)[C@@H](C)N(C)C(=O)[C@H](CCCCC)OC(=O)C(C)N(C)C(=O)[C@H](CCCCC)OC(=O)[C@@H](C)N(C)C(=O)[C@H](CCCCC)OC(=O)C(C)N(C)C1=O` (some centres not stated), the Potency is 13.3 µM (active).
To `CN(C)Cc1c[nH]c2ccccc12` belongs “inactive”; to `CCC(=O)CCCCC[C@@H]1NC(=O)[C@H]2CCCCN2C(=O)[C@H]([C@@H](C)CC)NC(=O)[C@H](Cc2cn(OC)c3ccccc23)NC1=O`, 2.11 µM (active).
In the case of `COc1ccc(C23Oc4cc(OC)cc(OC)c4[C@](O)([C@H](c4ccccc4)C2C(=O)NCCCCNC(=O)c2ccccc2)[C@@H]3O)cc1` (some centres not stated), the Potency entry was “inactive”.
With `COC(=O)C1=C2Nc3ccccc3[C@@]23CCN2CC(C(C)=O)C1C[C@H]23` (some centres not stated), the Potency entry is “inactive”.
`CNCCc1ccccc1`: the Potency entry was “inactive”.
`CO[C@H](c1ccccc1)[C@H]1NC(=O)C(C)NC(=O)C(C[C@@H](C)CO)N(C)C(=O)[C@@H](C(O)c2cn(C(C)(C)C3CO3)c3ccccc23)NC(=O)C(C(C)C=C(C)C)NC(=O)C(CC(C)C)N(C)C(=O)C(C(C)C)NC1=O` (some centres not stated): the Potency result is “inactive”.
Consider `O=C(c1ccccc1O)c1[nH]c(Cl)c(Cl)c1-n1c(C(=O)c2ccccc2O)cc(Cl)c1Cl`, for which the Potency is 3.75 µM (active).
Take `CN1C(=O)[C@]23CC4C(C)(C)[C@@]5(C[C@@]41CN2CC[C@@]3(C)O)C(=O)Nc1c5ccc2c1OC=CC(C)(C)O2` (some centres not stated): the Potency result is “inactive”.
In the case of `CCN1C[C@]2(C)CC[C@H](O)[C@]34C1C(C[C@H]23)[C@@]12CC[C@H](CC14)[C@](O)(COC(=O)c1ccc(OC)c(OC)c1)[C@H]2O` (some centres not stated), the Potency entry was “inactive”.
`CCN1C[C@]2(C)CC[C@@H](O)[C@]34C1[C@H](C[C@H]23)C12CCC(CC14)[C@](O)(CO)[C@H]2O` (some centres not stated): the Potency result was “inactive”.
To `C/C=C1/CN2CC[C@]34C(=Nc5ccccc53)[C@@H]2C[C@@H]1[C@H]4C(=O)OC` belongs “inactive”; to `CC1=CC2CC[C@@H]3[C@@H](C)C[C@H](C)[C@@H](C1)N23` (some centres not stated), “inactive”.
To `C=C1[C@@H](C)[C@H]2[C@H](Cc3ccccc3)NC(=O)[C@]23OC(=O)/C=C/[C@H](O)CCC[C@@H](C)C/C=C/[C@H]3[C@@H]1O` belongs 5.94 µM (active); to `C[C@]12CC(O)C3[C@@H](CCC4C[C@@H](O)CC[C@@]43CO)[C@@]1(O)CCC2C1=CC(=O)OC1` (some centres not stated), “inactive”; to `C[C@@H]1CC[C@@H](c2ccoc2)N2C[C@@]3(CC[C@@H]12)CS[C@@]1(CC[C@H]2[C@H](C)CC[C@@H](c4ccoc4)N2[C@@H]1O)C3`, 6.66 µM (active).
With `CO[C@@H](/C=C/CC/C=C/C(=O)O)[C@@H](O)[C@H](C)[C@@H](O)/C(C)=C/[C@H](C)C(=O)CCCC1CC(=O)NC(=O)C1`, the Potency result is “inactive”.
As for `CC(=O)N[C@H]1CCN2CCC[C@H]12`, the Potency result was “inactive”.
Consider `NCCc1ccccc1`, for which the Potency entry is “inactive”.
On to `CCC[C@H]1CC[C@H]2[C@H](C)CCC[C@H]2N1`, for which the Potency result is “inactive”.
